# Measurements reported in PubChem BioAssay AID2238 (Southern Research Specialized Biocontainment Screening …, 2010).
# The source made the active and inactive calls. The rule behind the calls is not given here.
# Test: West Nile virus CPE inhibition, SAR follow-up, cell-based, synthesized analogs (AID 2238)
# Conditions: West Nile virus CPE inhibition in cells; max CPE inhibition: measured here: maximum CPE inhibition observed, at 40 µM, stronger effect = higher value unless noted; series mostly up to 40 µM
SMILES,max CPE inhibition,outcome
CC1CCN(CCCNC(=O)c2cc3c(s2)-c2ccccc2OC3)CC1,"73.1% [measured here: maximum CPE inhibition observed, at 20 µM, stronger effect = higher value]",–
c1ccc2c(c1)CN1CCCC1=N2,"2.6% [measured here: maximum CPE inhibition observed, at 80 µM, stronger effect = higher value]",inactive
COc1ccc(-c2csc(N(CCCN(C)C)C(=O)c3ccccc3Cl)n2)cc1,69.5%,–
O=C(CSc1nc2ccccc2c(=O)n1-c1ccccc1)Nc1ccc2c(c1)CCC2,72%,–
Brc1ccc2c(c1)CN1CCCC1=N2,54.9%,–
CN(C)CCCNC(=S)N1CCN(c2nc(-c3ccccc3)cs2)CC1,"55.7% [measured here: maximum CPE inhibition observed, at 20 µM, stronger effect = higher value]",–
O=C(CSc1nc2ccccc2c(=O)n1-c1ccc(F)cc1F)Nc1ccc(N2CCOCC2)cc1,"58% [measured here: maximum CPE inhibition observed, at 80 µM, stronger effect = higher value]",–
Cc1cccc2nc3n(c(=O)c12)CCC3,1.92%,inactive
O=C(CSc1nc2ccccc2c(=O)n1-c1ccccc1F)Nc1ccc2c(c1)CCC2,"71.6% [measured here: maximum CPE inhibition observed, at 20 µM, stronger effect = higher value]",–
COc1cccc(NC(=O)CSc2nc3ccccc3c(=O)n2-c2ccc(F)cc2)c1,1.33%,inactive
CCOC(=O)C1(Cc2ccccc2C(F)(F)F)CCN(C2CCN(C(C)C)CC2)CC1,59.8%,–
CCN(CC)CCCNC(=S)N1CCN(c2nc(-c3ccc(F)cc3)cs2)CC1,"29.4% [measured here: maximum CPE inhibition observed, at 20 µM, stronger effect = higher value]",inactive
O=C(CSc1nc2ccccc2c(=O)n1-c1ccc(F)cc1)Nc1cccc2ccccc12,2.57%,inactive
O=C(CSc1nc2ccccc2c(=O)n1-c1ccc(Cl)cc1)Nc1ccc2c(c1)CCC2,"45.5% [measured here: maximum CPE inhibition observed, at 20 µM, stronger effect = higher value]",–
CCN(CC)CCCNC(=S)N1CCN(c2nc(-c3ccccc3)cs2)CC1,"76% [measured here: maximum CPE inhibition observed, at 20 µM, stronger effect = higher value]",–
O=c1c2cc(I)ccc2nc2n1CCC2,0.68%,inactive

SMILES,max CPE inhibition,outcome
CCCN1CCN(CCCNC(=O)c2cc3c(s2)-c2c(C)cccc2OC3)CC1,"42.7% [measured here: maximum CPE inhibition observed, at 10 µM, stronger effect = higher value]",–
O=C(CSc1nc2ccccc2c(=O)n1-c1ccc(F)cc1)Nc1ccc2c(c1)CCC2,65.2%,–
O=C(CSc1nc2ccccc2c(=O)n1-c1ccc(Cl)c(Cl)c1)Nc1ccc2c(c1)CCC2,63.1%,–
Cc1cccc2c1-c1sc(C(=O)NCCCN3CCC(C)CC3)cc1CO2,"30.6% [measured here: maximum CPE inhibition observed, at 10 µM, stronger effect = higher value]",–
CN(C)CCCN1c2ccc([N+](=O)[O-])cc2CCc2cc([N+](=O)[O-])ccc21,"80.3% [measured here: maximum CPE inhibition observed, at 20 µM, stronger effect = higher value]",–
COc1ccc(-c2csc(N(CCCN(C)C)C(=O)c3ccccc3C)n2)cc1,"60.8% [measured here: maximum CPE inhibition observed, at 80 µM, stronger effect = higher value]",–
CC1(O)c2cc(Br)ccc2N=C2CCCN21 (configuration not stated),"1.3% [measured here: maximum CPE inhibition observed, at 0.16 µM, stronger effect = higher value]",inactive
OC1c2cc(Br)ccc2N=C2CCCN21 (configuration not stated),79.7%,–
CC1CCCC(C)N1CCCNC(=O)c1cc2c(s1)-c1ccccc1OC2 (configuration not stated),"77% [measured here: maximum CPE inhibition observed, at 10 µM, stronger effect = higher value]",–
CCOC(=O)C1(Cc2ccccc2C(F)(F)F)CCN(C2CCN(C(C)=O)CC2)CC1,"1.58% [measured here: maximum CPE inhibition observed, at 20 µM, stronger effect = higher value]",inactive
CC1CC(C)CN(CCCNC(=O)c2cc3c(s2)-c2ccccc2OC3)C1 (configuration not stated),"41.1% [measured here: maximum CPE inhibition observed, at 20 µM, stronger effect = higher value]",–
COc1ccc(-c2csc(N(Cc3ccccc3)C(=O)c3ccccc3Cl)n2)cc1,2.87%,inactive
O=C(CSc1nc2ccccc2c(=O)n1-c1ccc(F)c(Cl)c1)Nc1ccc2c(c1)CCC2,"65.7% [measured here: maximum CPE inhibition observed, at 20 µM, stronger effect = higher value]",–
O=c1c2cc([N+](=O)[O-])ccc2nc2n1CCC2,"0.23% [measured here: maximum CPE inhibition observed, at 1.25 µM, stronger effect = higher value]",inactive
O=C(CSc1nc2ccccc2c(=O)n1-c1ccc(F)cc1F)Nc1ccc2c(c1)CCC2,"64.8% [measured here: maximum CPE inhibition observed, at 80 µM, stronger effect = higher value]",–
CC1CCCN(CCCNC(=O)c2cc3c(s2)-c2ccccc2OC3)C1 (configuration not stated),"71.4% [measured here: maximum CPE inhibition observed, at 10 µM, stronger effect = higher value]",–
